# Compounds with a hit are over-represented: about 3.4% of the library has one in this group of screens.
# MITF primary: blocks human microphthalmia-associated transcription factor; inhibition, % at 2.6 µM; AID 1259374; O75030; AlphaScreen MITF homodimerization, bead proximity signal; 650,000 tested, 0.91% active; in the data active = inhibition above about 50%;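 note: 0% = vehicle wells with protein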
# FBW7 act: human FBW7 E3 ligase activation, primary screen. Q969H0. AID 1259310. normalized activity (activation), % at 26.1 µM. 650,000 tested, 0.13% active. AlphaScreen FBW7–phospho-cyclin E peptide binding, activator screen; in the data active = normalized activity above about 1.9%;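 note: purified mutant Fbw7 with reduced substrate affinity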
# GPR151 ag: activates the human receptor GPR151; Q8TDV0; PathHunter beta-arrestin GPR151 cells, luminescence; activation, % at 11.2 µM; 650,000 tested, 1% active; AID 1508602; in the data active = activation above about 4.9%;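 note: 0% = median of compound wells and 100% = cells with positive control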
# Target sequence (Q8TDV0 whole entry, looked up): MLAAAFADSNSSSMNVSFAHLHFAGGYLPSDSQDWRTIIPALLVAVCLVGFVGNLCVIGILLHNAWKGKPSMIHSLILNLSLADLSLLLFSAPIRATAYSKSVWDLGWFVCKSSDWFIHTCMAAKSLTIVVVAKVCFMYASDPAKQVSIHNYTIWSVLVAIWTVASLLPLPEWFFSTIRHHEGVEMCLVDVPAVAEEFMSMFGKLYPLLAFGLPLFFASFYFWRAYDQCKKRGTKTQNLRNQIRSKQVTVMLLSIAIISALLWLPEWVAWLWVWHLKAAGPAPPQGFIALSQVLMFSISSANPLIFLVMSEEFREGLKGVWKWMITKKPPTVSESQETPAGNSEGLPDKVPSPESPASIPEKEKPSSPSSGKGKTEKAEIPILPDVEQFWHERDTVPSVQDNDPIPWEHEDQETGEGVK
# TEAD-YAP inh: TEAD-YAP interaction inhibition; AID 1259422; 640,000 tested, 1.4% active; inhibition, % at 9.12 µM; HEK-TIYL cells, TEAD-Gal4/YAP UAS-luciferase luminescence; in the data active = inhibition above about 32%;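 note: 0% = median of test compound wells and 100% = reference inhibitor wells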
# MITF confirm: human MITF inhibition, confirmation; shares compounds with MITF primary; AlphaScreen MITF homodimerization, biotin/His-MITF beads; inhibition, % at 2.6 µM; 4,700 tested, 16% active; AID 1259372;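 active = inhibition above a cutoff derived from the DMSO control wells, cut at about 28% in these data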;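 note: 0% = MITF dimer wells with DMSO only; inhibitors lower the bead chemiluminescence by keeping MITF from dimerizing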
# AlphaScreen DR: optically interferes with AlphaScreen signal in dose response | AlphaScreen optical interference counterscreen, cell-free | shares compounds with MITF primary | IC50, µM | 480 tested, 6% active; call rule not given here
# AS interf ctr: AlphaScreen optical interference, counter-screen; shares compounds with MITF primary; LysRS AlphaScreen counterscreen, signal interference, triplicate; inhibition, % at 2.6 µM; 4,700 tested, 7.6% active; AID 1259376;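 active = inhibition above a cutoff derived from the DMSO control wells, cut at about 30% in these data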
# An asterisk follows results filed as active; / = not tested or not shown.
SMILES,MITF primary,FBW7 act,GPR151 ag,TEAD-YAP inh,MITF confirm,AS interf ctr,others
CCNc1cc(C)nc(N2CCN(C(=O)c3cccc(OC)c3)CC2)n1,59.1*,-0.2,-2.0,7.4,-1.2,-1.5,
Cc1ccc(C(=O)Nc2ccc([N+](=O)[O-])cn2)o1,80.5*,-0.1,-3.6,-32.0,69.4*,-9.1,AlphaScreen DR=>6.48
CC(C)Oc1ccccc1NC(=O)CCc1ccccc1,-6.8,0.1,-0.5,-0.6,/,/,
CC(=O)c1ccc(NC(=O)N2CCN(Cc3nc4ccccc4[nH]3)CC2)cc1,3.5,0.0,-1.0,-1.0,/,/,
CCOC(=O)c1c(NC(=O)CSc2nnc3cc(C)c4ccccc4n23)sc(C)c1C,-6.2,-0.1,-0.8,0.4,/,/,
CC(C)Oc1ccc(C(CC(=O)O)NC(=O)CC(C)c2ccccc2)cc1 (stereo unspecified),3.7,-0.1,-0.6,-1.9,/,/,
Cc1cc(NCCOc2ccccc2)nc(Nc2ccccc2)n1,-0.3,-0.1,1.4,8.5,/,/,
O=C(c1cccnc1)N1CCN(Cc2ccc(F)cc2)CC1,78.8*,0.1,1.4,3.0,7.4,3.6,
O=C(COc1ccc(F)cc1)N/N=C/c1cccc2cccnc12,59.1*,0.3,-1.0,10.9,27.9*,86.1*,
O=S(=O)(c1ccc2c(c1)CCCC2)N1CCN(c2cc(N3CCCC3)ncn2)CC1,16.2,0.7,-0.4,-0.1,/,/,
O=C(N/N=C/c1cccc2cccnc12)c1ccncc1,95.8*,0.0,-0.4,0.6,112.0*,100.3*,
COc1cc(C=Nc2ccc(N(C)C)cc2)cc(I)c1O,76.6*,0.6,0.7,21.4,45.3*,29.5,AlphaScreen DR=>6.48
COc1ccc(CN2CCN(C(=O)c3ccccc3F)CC2)cc1Br,54.2*,0.0,-0.5,-2.9,26.7,-10.4,
CCC(C)NC(=O)CN(c1ccccc1F)S(=O)(=O)c1ccccc1 (stereo unspecified),19.8,0.6,2.7,2.4,/,/,
C/C(=C\CO)CC[C@H](C)CCC[C@H](C)CCCC(C)C,104.8*,-0.1,1.6,-24.0,-0.4,-2.9,
O=C1N[C@H](Cc2ccc(O)cc2)C(=O)N2CCN(C(=O)NCc3ccccc3)C[C@H]12,74.7*,-0.2,-0.9,-10.1,72.0*,-10.7,AlphaScreen DR=>6.48
O=C1CCC(CCNCc2ccc(F)cc2)N1CC1(c2ccccc2)CCOCC1 (stereo unspecified),50.7*,-0.1,-1.0,-0.2,-2.8,1.8,
Cc1[nH]c2ccccc2c1SCCNC(=O)c1ccncc1,62.1*,-0.1,0.0,-1.5,4.0,-7.1,
COc1cc(/C=N/N=C2/C(=O)Nc3ccccc32)cc(OC)c1O,-8.1,-0.1,3.4,2.5,/,/,
N/C(=N\S(=O)(=O)c1ccc(Cl)cc1)c1ccccc1,11.2,0.2,3.5,8.3,/,/,
COc1ccc(CCN(C)C2CCCN(C(=O)C3=CCCC3)C2)cc1OC (stereo unspecified),0.7,0.0,2.5,4.2,/,/,
CC1=C(C(=O)OC2CCCCC2)C(c2ccc(OCc3ccccc3)cc2)NC(=O)N1 (stereo unspecified),54.9*,-0.1,-0.5,2.9,2.8,11.2,
Cn1c(Nc2nc(NCc3ccccc3)c3ncn(CCN4CCCC4=O)c3n2)nc2ccccc21,3.1,-0.1,3.2,22.3,/,/,
O=C(c1cccnc1)N1CCN(Cc2ccncc2)CC1,85.7*,0.4,-2.1,14.2,7.0,15.3,
Cn1c(=O)[nH]c(=O)c2c1nc(N/N=C/c1ccccc1O)n2Cc1ccccc1,-10.0,0.0,-0.5,1.0,/,/,
SMILES,MITF primary,FBW7 act,GPR151 ag,TEAD-YAP inh,MITF confirm,AS interf ctr,others
OC(CNCC(c1ccco1)N1CCCC1)COCc1ccccc1Cl (stereo unspecified),60.7*,0.0,0.2,11.8,-11.0,0.8,
COc1cccc(/C=N/NC(=O)c2ccc(NC(=O)c3ccc(C)cc3)cc2)c1O,13.7,0.5,-0.6,-2.0,/,/,
Cc1ccc(CN2CCCC(c3ccnc(SCCN4CCCC4)n3)C2)o1 (stereo unspecified),-17.7,0.0,2.0,-9.0,/,/,
Cc1ccc(C)c(C(=O)Nc2ccccc2F)c1,83.6*,0.1,-1.2,-3.9,13.5,7.2,
COc1ccc(C2=NN(C(=O)CSc3nnc(CNC(=O)Cc4ccccc4)n3-c3ccccc3)C(c3ccc(OC)cc3)C2)cc1 (stereo unspecified),4.5,0.0,0.3,1.2,/,/,
COCCCNS(=O)(=O)c1ccc(S(=O)(=O)N(C)C)cc1,7.2,0.0,-0.9,0.0,/,/,
Fc1ccc(-c2cc(NCCCn3ccnc3)nc(-c3ccccc3)n2)cc1,55.2*,-0.7,-1.5,7.2,33.9*,42.0*,
Cc1cc2c(c(=O)[nH]1)C(=O)O/C2=C/c1ccc(F)cc1,-2.3,-0.2,-2.2,-14.0,/,/,
NS(=O)(=O)c1ccc(CNc2ccc3ncc(-c4cccc5cccnc45)n3n2)cc1,-0.7,0.0,0.1,2.4,/,/,
Cc1ccc(C(C)C)cc1OCCCCN1CCOCC1,78.9*,-0.3,1.4,10.2,-7.2,-5.7,
CCOC(=O)N1CCN(C(=O)Cn2cnc3c(cnn3-c3cccc(C)c3C)c2=O)CC1,13.4,0.2,-1.5,14.5,/,/,
O=C1C2C3CC(C(Br)C3Br)C2C(=O)N1Nc1ccccc1 (stereo unspecified),-14.7,-0.1,0.4,-4.9,/,/,
CCCS(=O)(=O)N1CC(=O)N(c2ccccc2C)C(C)(C(=O)NC2CCCCCC2)C1 (stereo unspecified),3.1,0.1,1.2,-3.6,/,/,
CN(C)CCCN(CCCN(C)C)Cc1ccc(F)c(F)c1,56.0*,0.0,-0.2,-1.0,-12.0,-0.9,
CCOC(=O)c1ccc(NC(=O)CCOc2ccccc2)cc1,74.6*,0.0,0.7,1.5,6.7,8.5,
N/C(=N\OC(=O)c1ccccc1)c1ccc(Cn2cc(C(F)(F)F)ccc2=O)cc1,53.7*,0.1,0.1,2.1,10.2,11.6,
Cc1ccc(-c2cnc(NCc3cccc([N+](=O)[O-])c3)n2C)cc1,65.0*,0.0,-0.1,6.9,-2.3,-2.3,
COc1cccc(CNCCC2CCC(=O)N2Cc2cccc(C)n2)c1 (stereo unspecified),0.5,0.1,-0.9,0.6,/,/,
COc1ccc(C(=O)N2CCN(C3CCCC(C)C3)CC2)cc1 (stereo unspecified),51.9*,0.1,0.9,6.5,4.2,11.2,
Cc1oc(CC(C)C)c(C(=O)O)c1CN1CCOCC1,-9.6,-0.2,0.6,-6.9,/,/,
O=C(CNCc1ccc2c(c1)OCO2)Nc1ccccc1F,64.4*,0.0,0.4,0.8,4.3,16.3,
CCOC(=O)c1cnn(-c2ccc(Cl)nn2)c1/N=C/N(C)C,-4.0,0.1,-0.4,0.6,/,/,
CCOC(=O)CCNC(C)C1COc2ccccc2O1 (stereo unspecified),51.1*,-0.2,0.7,4.0,10.6,12.6,
Cc1ccc(CNC(=O)CSC2=Nc3ccccc3C3=NC(C(C)C)C(=O)N23)cc1 (stereo unspecified),-8.3,0.1,1.1,-7.5,/,/,
CC(=O)Nc1cccc(NC(=O)CSc2ccc(-c3ccccn3)nn2)c1,83.7*,-0.3,1.2,-7.7,78.6*,99.8*,
CC(C)CC(=O)N1CCN(c2ccc(-c3ccccn3)nn2)CC1,125.4*,-1.6,-2.6,-5.0,114.1*,100.6*,

# Bioassay records as filed in PubChem BioAssay.
